Out of some 48,000 compounds screened, about 13,000 (27%) showed an effect of 50% or more. The list shows a part of the results.
These compounds were tested on Wolbachia pipientis (assay: Anti-Wolbachia Cell-Based Screen). Details: 5 µM.
Type: functional
Design: scale not given: in the data most compounds retested in dose-response had high values

| Structure (SMILES) | Percent Effect [%] |
| --- | --- |
| Cc1nc(C2CCCN(C(=O)c3sccc3C3CC3)C2)no1 (centres undefined) | -10.65 |
| COc1ccc(C2OC(COc3ccccc3Br)=NN2C(C)=O)cc1 (centres undefined) | -8.819 |
| CN(C)Cc1nnc(C2CCN(c3nccc(N)n3)CC2)n1C1CC1 | 9.294 |
| CCOC(=O)N1CCN(c2nc(CCN)nc3sc(C)c(C)c23)CC1 | -2.539 |
| CC(C)(C)C(=O)Cn1nc(-c2ccccc2F)ccc1=O | -0.9957 |
| CC(=O)NCc1ccc(C(=O)N2CCCC2c2c(C)nn(C)c2C)o1 (centres undefined) | 97.07 |
| CN(c1c(F)cccc1F)S(=O)(=O)c1cc2c(c(C(=O)O)c1)OCCO2 | 7.763 |
| Cn1cc(N2CCC(NC(=O)c3ccccc3F)C2=O)cn1 (centres undefined) | 1.627 |
| Cc1nc(C(=O)N2CCCC2c2c(C)nn(C)c2C)ccc1C#N (centres undefined) | -5.29 |
| O=C(NS(=O)(=O)c1cccc(F)c1)c1ccccc1F | -17.84 |
| O=C(c1cn(-c2ccccc2Cl)nn1)N1CCSCC1 | 139.5 |
| Cc1nn(C)c(C)c1C1CCCN1CCOc1ccccc1C#N (centres undefined) | -7.684 |
| CN(C)C(=O)C1CCC2(CCN(Cc3cnn(C)c3)CC2)C1.O=C(O)C(F)(F)F (centres undefined) | -4.25 |
| CCS(=O)(=O)CCNC1CCN(c2nc3ccc(Cl)cc3s2)CC1 | -46.95 |
| OCC1CCCN1c1cc(NCCc2c[nH]c3ccccc23)ncn1 (centres undefined) | 7.134 |
| O=C(CC1CCCC1)N1CCCC1c1ccc(CN2CCOCC2)cn1 (centres undefined) | 123.2 |
| O=C(c1cccnc1Oc1ccccc1)N1CCCn2ncnc21 | 8.828 |
| NC(=O)CN1CCCN(C(=O)c2ccc(SC(F)F)cc2)CC1 | 104.9 |
| Cc1nc(CNCC2CCCN(C(=O)OC(C)(C)C)C2)cs1 (centres undefined) | 4.206 |
| CCc1ncc2c(n1)CN(CC(O)COc1ccc(C#N)cc1)CC2 (centres undefined) | -19.89 |
| CCOCCCNC(=O)NCc1c(C)nn(C)c1C | 102.2 |
| O=C(O)C(c1cccc2c1OCC2)N1CCC(N2CCCC2)CC1 (centres undefined) | -6.638 |
| CC(C)c1nnc2n1CCN(C(=O)c1ccc(CN(C)C)cc1)C2 | -8.921 |
| NC(=O)c1ccc(-c2nc3c(c(=O)[nH]2)CCNC3)cc1 | -6.229 |
| CN1CCOC[C@H]1c1nc(-c2ccc(F)cc2F)c[nH]1 | 2.014 |

| Structure (SMILES) | Percent Effect [%] |
| --- | --- |
| O=C(CSc1ccc(F)cc1)NS(=O)(=O)c1ccc2c(c1)OCCO2 | -12.15 |
| Cc1cnccc1CN1CC[C@H](Oc2cccc(F)c2)[C@@](C)(O)C1 | 130.7 |
| CN1CCN(C(=O)c2csnn2)c2ccccc21 | 10.7 |
| O=C(N[C@]12CC1CN(C(=O)c1ccco1)C2)c1ccco1 (some centres undefined) | -8.008 |
| COc1ccc(-c2nc(CNC3CCc4nc(C)nn4C3)no2)cc1 (centres undefined) | 131.6 |
| CCn1cnnc1CNC(=O)N(C)Cc1ccc(F)c(F)c1 | -10.5 |
| O=C(c1ccc2cccnc2n1)N(Cc1ccsc1)CC1CCCO1 (centres undefined) | -29.46 |
| Cc1nc(C)c(C(=O)N2CCc3c(Cl)cccc32)o1 | -6.606 |
| Cc1cc(=O)n2nc(Oc3ccc(Cl)c(C)c3)sc2n1 | 81.92 |
| O=C(NCc1ccc(Cl)s1)c1ccc(N2CCOC2=O)cc1 | -4.831 |
| Cc1cnn(CC2CN(Cc3nc4ccccc4c(=O)[nH]3)CCO2)c1 (centres undefined) | 128.5 |
| Cc1nnc2n1CCN(CC(=O)NC(C)c1cccc3ccccc13)C2 (centres undefined) | -6.251 |
| CCOCCNS(=O)(=O)c1cc(C)c2nc(O)cc(C)c2c1 | 93.93 |
| Cc1cnn(CC2CCN(CC(O)c3ccccc3)CC2)c1 (centres undefined) | 3.63 |
| c1nc(NCC2(N3CCOCC3)CCSC2)c2sccc2n1 (centres undefined) | -18.02 |
| N#Cc1cccc(OCCN2CCCC(c3noc(C4CC4)n3)C2)c1 (centres undefined) | -47.81 |
| CC(C)CN1CC(c2nc(-c3ccc(F)cc3)c[nH]2)CC1=O (centres undefined) | -3.521 |
| COc1cc(CN2CCCC2)ccc1Oc1ccc2c(c1)CC(CN)O2 (centres undefined) | -3.423 |
| COCC(=O)NCc1cc(=O)n2c(n1)CN(Cc1ccoc1)CCC2 | 84.57 |
| CC(=O)c1c(N(C)C)ccnc1C(F)(F)F | -9.795 |
| O=C(CN1CCCS1(=O)=O)Nc1ccc(OC2CCCC2)c(Cl)c1 | -10.49 |
| CN1CCC(Cc2noc(CC3CC3)n2)CC1 | 7.965 |
| COCCN1C[C@H]2CC[C@@H]1CN(Cc1nc3ccccc3n1C)C2 | 17.95 |
| COc1cc(N2CC[C@H]3OCC[C@@]3(COc3nccc(C)n3)C2)ncn1 | -2.077 |
| CSCCN(C)C(=O)C1(c2ccc(F)cc2F)CCOCC1 | -17.49 |

| Structure (SMILES) | Percent Effect [%] |
| --- | --- |
| O=C(CCn1cccn1)NS(=O)(=O)N1CCCc2ccccc21 | -12.53 |
| CC(C)Cc1ncc2c(n1)CN(c1cc(NC3CC3)nc(N)n1)C2 | 10.04 |
| O=C(N1CCOCC1)[C@@]12CCO[C@@H]1CCN(Cc1ccccc1F)C2.O=C(O)C(F)(F)F | 14.16 |
| Cc1ccc(-c2ccnc(N(C)CC3CCCO3)n2)c(C)n1 (centres undefined) | 111.2 |
| CC(=O)N1CCC(c2nccnc2Nc2cnccn2)CC1 | 118.2 |
| CC(C)c1nnc(NC(=O)NC2CCOc3ccccc32)s1 (centres undefined) | -12.43 |
| CCc1csc(C2CCCN(C(=O)CCn3cc(C)cn3)C2)n1 (centres undefined) | -1.231 |
| CN(Cc1nc(Cc2cccc(C(F)(F)F)c2)no1)C1CCCCC1 | 113.9 |
| Cc1[nH]ccc1C(=O)NC1CCC(N2C(=O)CCC2=O)CC1 (centres undefined) | -10.09 |
| CC(C)(C)CN[C@@H]1CO[C@H](CNC(=O)Nc2ccccc2)[C@H]1O | -16.93 |
| CC(C)N1CCc2[nH]nc(C(=O)N3CCN(C)CC3)c2C1.O=C(O)C(F)(F)F.O=C(O)C(F)(F)F.O=C(O)C(F)(F)F | -19.75 |
| CN(C)S(=O)(=O)N1CC[C@]2(O)CCN(c3ncccn3)C[C@@H]2C1 | 8.402 |
| CC(NC(=O)NCC(C)(C)O)c1ccc(-c2cncnc2)cc1 (centres undefined) | -6.963 |
| Cc1nc(NC(=O)CN2CCOC(Cn3cccn3)C2)sc1C (centres undefined) | -8.379 |
| c1ccc(OCCCN2CCOC(CNc3cccnn3)C2)cc1 (centres undefined) | 96.43 |
| O=C(Cc1ccccc1Br)NCC(=O)Nc1cn[nH]c1 | -11.75 |
| Clc1snnc1CN1CCCCC1Cn1cncn1 (centres undefined) | -4.6 |
| c1ccc2oc(CCCN3CCCC3Cn3cncn3)nc2c1 (centres undefined) | -5.809 |
| CCOCCN1CCN(CCOC)CC1C (centres undefined) | -2.366 |
| CCn1cc(CN2CCCn3nc(CNC(=O)C4CCC4)cc3C2)cn1 | 6.964 |
| CNc1cccc(C2CCCN(C(=O)c3ccn(C)n3)C2)n1 (centres undefined) | 117.7 |
| CN(C)C(CNCc1nc(-c2ccsc2)no1)c1ccco1 (centres undefined) | 15.02 |
| O=C(C1CCCC1)N1CCC(c2ccnc(Nc3cnccn3)n2)C1 (centres undefined) | 92.23 |
| Cc1nc(O)c2nnn(C[C@H]3CCCN3C(=O)c3ccccc3C)c2n1 | 143.4 |
| CC(C)(NCC(=O)N1CCCC(C(N)=O)C1)c1ccc(Cl)cc1 (centres undefined) | 1.343 |

| Structure (SMILES) | Percent Effect [%] |
| --- | --- |
| Cc1ncc(CNC2CC(=O)N(CCc3cccc(Cl)c3)C2)n1C (centres undefined) | 82.2 |
| N#Cc1cn[nH]c1NCc1cc(Cl)cc(Cl)c1O | 77.61 |
| CC(C(=O)N1CCn2cncc2C1)N1CCCC1 (centres undefined) | 4.282 |
| COCCN1CC(=O)c2sc(NC(C)C)nc2C1 | 130.5 |
| COCc1ccc(CNc2cnn(C(C)(C)C)c(=O)c2Cl)cc1 | 2.959 |
| O=C(c1cccnc1-n1cccn1)N1CCN(CC2CC2)CC1 | -16.04 |
| O=C(c1ccc[nH]1)N1CCc2ccc(S(=O)(=O)N3CCOCC3)cc2C1 | 99.23 |
| Cn1cccc1CCC(=O)N1CCC2(CC1)c1ccccc1CC2O (centres undefined) | 8.573 |
| Cn1cnc(S(=O)(=O)N2CCCC2)c1Cl | -6.345 |
| COc1ccc(C(C)=O)c(OCC(=O)NC(C)c2ccc(F)cc2)c1 (centres undefined) | 9.317 |
| C1CC(NCc2nc(C3CC3)no2)CN(Cc2noc(C3CC3)n2)C1 (centres undefined) | 4.824 |
| CC1CN(c2ccc(CNC(=O)NCCn3ccnc3)cn2)CCO1 (centres undefined) | -7.777 |
| NCC1CCCN(c2nc(-c3ccccc3)nc3c2CCNCC3)C1 (centres undefined) | -16.76 |
| Cc1ccc(CC(=O)N2CCOC(c3ncc(CN(C)C)[nH]3)C2)s1 (centres undefined) | 104.7 |
| CC1CN(C)c2ccccc2CN1C(=O)c1ccc[nH]1 (centres undefined) | -9.61 |
| COCCC(=O)N1CCc2cc(Cl)cc(Cl)c2C1 | -13.08 |
| Cc1nsc(N2CCCN(c3nc(C4CC4)ns3)CC2)n1 | 3.492 |
| CC(CS(C)(=O)=O)NCc1cc(Cl)ccc1F (centres undefined) | 6.588 |
| COCCCNC(=O)C(C)n1nc(-c2ccco2)cc(N)c1=O (centres undefined) | 133.4 |
| Cn1c(CO)cnc1SC1CCCN(c2ccccc2F)C1=O (centres undefined) | -6.766 |
| Fc1cccc(N2CCCC3(CN(Cc4ccco4)CCO3)C2)c1.O=C(O)C(F)(F)F.O=C(O)C(F)(F)F (centres undefined) | -7.933 |
| CNc1ncc(CN(C)C2CCN(C(C)C)CC2)cn1 | 131.8 |
| COc1cc(Cl)c(C)cc1NC(=O)CNc1ccn(CC(N)=O)n1 | -71.24 |
| CC(C1CCN(Cc2c(Cl)ccc(O)c2Cl)CC1)N1CCN(C)CC1 (centres undefined) | 2.442 |
